Reference: PubChem BioAssay (NCATS)
Inconclusive results are not listed. Activity calls are given as the source filed them. Unless noted, calls follow the shape of the dose curve; as a rule, active = well fitted inhibition curve with a large enough effect; inconclusive = small, poorly fitted or top-dose-only effect; inactive = flat fitted curve, though single readings scatter.

Tests used:
[1] = biological target: Mitogen-activated protein kinase 10 (Mus musculus) (UniProt Q61831); experiment: JNK3 AlphaScreen Assay (AID 530; active = well fitted curve in either direction with a large enough effect, not every such curve was filed as active;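 also: kinase came from lysate of stimulated human HepG2 cells; signal reports phosphorylation of biotinylated GST-cJun 1-79 at Ser73 with 10 µM ATP; % is scaled to controls: 0 for no effect and ±100 for the full control effect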)
Method in brief: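 HepG2 lysate (IL-1b/TNFa pre-activated) + biotin-GST-cJun 1-79 + anti-pSer73 cJun; cpd titration, 15 min RT; ATP 10 uM start; Tris pH 7.6, MgCl2, DTT, vanadate; beads in EDTA buffer; AlphaScreen.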

[2] = biological target: 3',5'-cyclic-AMP phosphodiesterase 4B (Homo sapiens) (UniProt Q07343); experiment: qHTS Assay for Inhibitors of PDE-IV (AID 607; active = well fitted activation curve with a large enough effect in the main read-out, with a control signal flat, not every such curve was filed as active; also: % of control where 0% means no effect)
Method in brief: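 HEK293 ACTOne cells with CNG channel (1000/well), endogenous PDE4; membrane potential dye, compounds up to 22.9 uM final. Fluorescence Ex 535/Em 590; RO 20-1724 (100 uM final) as reference.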

[3] = qHTS Assay for Lipid Storage Modulators (AID 1519; calls by dose curve; as to activity change, negative = inhibition: % is scaled to controls: 0 for no effect and ±100 for the full control effect); details: Drosophila S3 cells, BODIPY lipid droplet/cell ratio, laser cytometry, cells loaded with oleic acid
Method in brief: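 Cells seeded at 5,000 per well were treated with compounds over a concentration series and loaded with oleic acid (400 uM, as added). Lipid droplet fluorescence (488 nm excitation, 500-530 nm channel) was read by laser-scanning cytometry and normalized to 20 uM Triacsin C.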

[4] = biological target: Luciferin 4-monooxygenase (Photinus pyralis) (UniProt P08659); experiment: Biochemical firefly luciferase enzyme assay for NPC (AID 624030);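 also: purified P. pyralis luciferase at 10 nM with luciferin and ATP substrate; 0% = DMSO and -100% = full luciferase inhibition by PTC124 control; nearly all actives have a fitted effect of over 70% in size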
Method in brief: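 Purified P. pyralis luciferase at 10 nM in 50 mM Tris Acetate (final), luminescence read within 5 minutes of enzyme addition to compounds. Activity normalised to PTC124 versus DMSO; concentration-response curves classed by r2, magnitude and activity.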

[5] = qHTS profiling for inhibitors of Plasmodium falciparum proliferation (AID 504749);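 also: 0% = DMSO vehicle and full inhibition = artemisinin control; nearly all actives have a fitted effect of over 60% in size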; details: P. falciparum in erythrocytes, SYBR Green DNA, 72 h, at 12.8 µM (top of the series)
Method in brief: (§1)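 SYBR Green fluorescence (ex 485 nm, em 535 nm) reports parasite DNA after 72 h compound exposure of infected red cells at 0.3% parasitemia, 2.5% hematocrit; signal normalized to 0.29 uM artemisinin and vehicle wells.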

3D7 = experiment: as above; details: P. falciparum in erythrocytes, SYBR Green DNA, 72 h; series mostly up to 12.8 µM
Method in brief: as §1

C2A = experiment: as above; details: P. falciparum in erythrocytes, SYBR Green DNA, 72 h; series mostly up to 12.8 µM
Method in brief: as §1

CP217 = experiment: as above; details: P. falciparum in erythrocytes, SYBR Green DNA, 72 h; series mostly up to 12.8 µM
Method in brief: as §1

CP237 = experiment: as above; details: P. falciparum in erythrocytes, SYBR Green DNA, 72 h; series mostly up to 12.8 µM
Method in brief: as §1

CP238 = experiment: as above; details: P. falciparum in erythrocytes, SYBR Green DNA, 72 h; series mostly up to 12.8 µM
Method in brief: as §1

CP252 = experiment: as above; details: P. falciparum in erythrocytes, SYBR Green DNA, 72 h; series mostly up to 12.8 µM
Method in brief: as §1

CP291 = experiment: as above; details: P. falciparum in erythrocytes, SYBR Green DNA, 72 h; series mostly up to 12.8 µM
Method in brief: as §1

CP297 = experiment: as above; details: P. falciparum in erythrocytes, SYBR Green DNA, 72 h; series mostly up to 12.8 µM
Method in brief: as §1

ECU = experiment: as above; details: P. falciparum in erythrocytes, SYBR Green DNA, 72 h; series mostly up to 12.8 µM
Method in brief: as §1

HB3 = experiment: as above; details: P. falciparum in erythrocytes, SYBR Green DNA, 72 h; series mostly up to 12.8 µM
Method in brief: as §1

PAD = experiment: as above; details: P. falciparum in erythrocytes, SYBR Green DNA, 72 h; series mostly up to 12.8 µM
Method in brief: as §1

PC26 = experiment: as above; details: P. falciparum in erythrocytes, SYBR Green DNA, 72 h; series mostly up to 12.8 µM
Method in brief: as §1

SC27B = experiment: as above; details: P. falciparum in erythrocytes, SYBR Green DNA, 72 h; series mostly up to 12.8 µM
Method in brief: as §1

[6] = biological target: Glucocorticoid receptor (Homo sapiens) (UniProt P04150); experiment: GR-EFC Redistribution (AID 451; calls by dose curve; also: potency is read from the fitted curve at half-maximal effect); details: CHO-K1 GR-EFC translocation, beta-gal luminescence, 2 h
Method in brief: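 CHO-K1 cells expressing nuclear EA and GR-ED fragments of b-gal; compounds titrated up to 46 uM final, 2 h at 37 C. GR nuclear translocation read as complemented b-gal luminescence after 1 h RT detection.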

[7] = biological target: Ubiquitin carboxyl-terminal hydrolase 1 (Homo sapiens) (UniProt O94782); experiment: Inhibitors of USP1/UAF1: Pilot qHTS (AID 504865);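 also: rhodamine fluorescence freed from ubiquitin-rhodamine substrate followed over time; top concentration of the series differs between compounds; % is scaled to controls: 0 for no effect and ±100 for the full control effect; nearly all actives have a fitted effect of over 35% in size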
Method in brief: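 Deubiquitinase activity followed as kinetic rhodamine fluorescence release from 150 nM Ub-Rho. 1 nM USP1/UAF1 with compound, after 15 min room-temperature preincubation, in HEPES pH 7.8 buffer containing TCEP, EDTA, BSA and Tween-20.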

[8] = measured here: cell count channel max response
[9] = measured here: lipid channel max response

Chain of 3',5'-cyclic-AMP phosphodiesterase 4B (Homo sapiens) (Q07343 whole entry, looked up): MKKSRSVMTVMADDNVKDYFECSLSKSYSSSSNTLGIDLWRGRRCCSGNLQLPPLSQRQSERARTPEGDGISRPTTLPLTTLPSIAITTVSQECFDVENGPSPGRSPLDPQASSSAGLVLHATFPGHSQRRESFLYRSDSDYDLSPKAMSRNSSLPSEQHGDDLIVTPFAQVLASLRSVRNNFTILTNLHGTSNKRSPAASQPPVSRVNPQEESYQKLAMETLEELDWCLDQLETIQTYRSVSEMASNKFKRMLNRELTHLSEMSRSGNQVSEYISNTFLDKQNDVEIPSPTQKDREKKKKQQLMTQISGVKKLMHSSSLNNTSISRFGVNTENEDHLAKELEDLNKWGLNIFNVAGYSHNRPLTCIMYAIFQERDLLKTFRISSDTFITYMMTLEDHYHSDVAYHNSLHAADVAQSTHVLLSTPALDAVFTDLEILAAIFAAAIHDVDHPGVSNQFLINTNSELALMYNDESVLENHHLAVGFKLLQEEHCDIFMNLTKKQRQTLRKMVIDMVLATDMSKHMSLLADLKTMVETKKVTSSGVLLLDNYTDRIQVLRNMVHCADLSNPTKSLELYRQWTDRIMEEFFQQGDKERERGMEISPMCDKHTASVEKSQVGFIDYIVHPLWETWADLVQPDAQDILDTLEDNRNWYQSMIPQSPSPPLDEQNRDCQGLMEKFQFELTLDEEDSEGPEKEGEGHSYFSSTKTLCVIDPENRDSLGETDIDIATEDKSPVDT
Chain of Ubiquitin carboxyl-terminal hydrolase 1 (Homo sapiens) (O94782 whole entry, looked up): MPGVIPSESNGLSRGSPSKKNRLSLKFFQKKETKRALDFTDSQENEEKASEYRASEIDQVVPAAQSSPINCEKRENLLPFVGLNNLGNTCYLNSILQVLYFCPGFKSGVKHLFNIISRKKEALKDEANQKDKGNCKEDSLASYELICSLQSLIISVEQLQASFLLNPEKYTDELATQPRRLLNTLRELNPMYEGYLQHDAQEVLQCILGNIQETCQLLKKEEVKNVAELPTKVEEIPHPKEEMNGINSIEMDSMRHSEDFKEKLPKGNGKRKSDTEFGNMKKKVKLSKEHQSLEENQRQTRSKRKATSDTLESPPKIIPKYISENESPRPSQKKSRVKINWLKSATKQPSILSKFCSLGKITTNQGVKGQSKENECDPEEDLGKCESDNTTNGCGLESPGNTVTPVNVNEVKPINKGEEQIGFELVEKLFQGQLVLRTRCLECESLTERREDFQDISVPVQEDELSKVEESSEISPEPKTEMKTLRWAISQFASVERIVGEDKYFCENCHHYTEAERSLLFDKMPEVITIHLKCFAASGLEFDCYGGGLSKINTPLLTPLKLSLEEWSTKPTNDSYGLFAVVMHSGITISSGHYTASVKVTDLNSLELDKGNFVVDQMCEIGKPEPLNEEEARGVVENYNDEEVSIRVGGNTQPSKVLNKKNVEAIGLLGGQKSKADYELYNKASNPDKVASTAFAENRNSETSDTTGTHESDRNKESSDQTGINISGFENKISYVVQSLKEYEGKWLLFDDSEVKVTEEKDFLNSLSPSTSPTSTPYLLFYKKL
Chain of Luciferin 4-monooxygenase (Photinus pyralis) (P08659 whole entry, looked up): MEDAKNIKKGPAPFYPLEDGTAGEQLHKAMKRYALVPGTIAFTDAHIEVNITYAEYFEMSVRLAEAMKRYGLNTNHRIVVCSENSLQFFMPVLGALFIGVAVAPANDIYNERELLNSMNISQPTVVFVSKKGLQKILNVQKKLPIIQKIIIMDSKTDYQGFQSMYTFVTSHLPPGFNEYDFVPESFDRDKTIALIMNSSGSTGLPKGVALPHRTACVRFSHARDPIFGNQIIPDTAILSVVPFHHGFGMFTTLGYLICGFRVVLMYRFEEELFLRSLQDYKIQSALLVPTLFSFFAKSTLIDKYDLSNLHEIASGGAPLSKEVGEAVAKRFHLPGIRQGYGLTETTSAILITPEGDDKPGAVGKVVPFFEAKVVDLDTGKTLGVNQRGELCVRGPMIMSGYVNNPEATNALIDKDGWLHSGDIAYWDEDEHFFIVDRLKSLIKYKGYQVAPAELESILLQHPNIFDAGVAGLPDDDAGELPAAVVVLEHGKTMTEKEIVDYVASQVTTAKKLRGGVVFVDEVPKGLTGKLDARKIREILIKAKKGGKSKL
Chain of Glucocorticoid receptor (Homo sapiens) (P04150 whole entry, looked up, the tested form may be a part): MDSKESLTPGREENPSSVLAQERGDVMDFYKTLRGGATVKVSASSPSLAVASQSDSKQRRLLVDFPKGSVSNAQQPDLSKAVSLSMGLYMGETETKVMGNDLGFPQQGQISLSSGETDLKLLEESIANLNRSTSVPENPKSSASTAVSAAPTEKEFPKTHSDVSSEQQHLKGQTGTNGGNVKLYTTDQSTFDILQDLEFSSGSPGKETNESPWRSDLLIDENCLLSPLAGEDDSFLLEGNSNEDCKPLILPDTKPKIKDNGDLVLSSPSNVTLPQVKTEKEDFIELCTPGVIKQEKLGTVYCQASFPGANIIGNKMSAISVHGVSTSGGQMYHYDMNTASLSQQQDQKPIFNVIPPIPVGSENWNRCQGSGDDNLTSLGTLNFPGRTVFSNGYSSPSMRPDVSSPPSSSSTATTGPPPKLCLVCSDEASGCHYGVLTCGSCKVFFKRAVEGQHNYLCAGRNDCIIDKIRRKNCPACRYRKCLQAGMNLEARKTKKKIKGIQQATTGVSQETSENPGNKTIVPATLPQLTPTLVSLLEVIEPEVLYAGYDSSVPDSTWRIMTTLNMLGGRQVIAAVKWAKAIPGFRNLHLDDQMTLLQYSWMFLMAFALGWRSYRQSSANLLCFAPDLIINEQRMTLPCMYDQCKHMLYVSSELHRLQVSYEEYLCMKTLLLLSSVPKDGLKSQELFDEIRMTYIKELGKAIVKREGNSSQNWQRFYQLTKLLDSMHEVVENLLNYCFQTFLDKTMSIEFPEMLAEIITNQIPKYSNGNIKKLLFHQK

CC1(C)S[C@@H]2[C@H](NC(=O)[C@@H](N)c3ccccc3)C(=O)N2[C@H]1C(=O)O[C@H]1OC(=O)c2ccccc21
-29.9%: max response [3, 9]
-27.2%: max response [3, 8]
inactive: Potency [1] | outcome [2] | activity change, negative = inhibition ([3]; at 25.7 µM (top of the series)) -2.68% | Potency [4] | activity, negative = inhibition ([5]; parasite line A) 9.34% | activity, negative = inhibition ([5]; parasite line B) 6.7% | Potency (3D7) | Potency (C2A) | Potency (CP217) | Potency (CP237) | Potency (CP238) | Potency (CP252) | Potency (CP291) | Potency (CP297) | Potency (ECU) | Potency (HB3) | Potency (PAD) | Potency (PC26) | Potency (SC27B)

COc1ccc(-c2cc(=O)c3c(O)cc(O)cc3o2)cc1
inactive: Potency [6] > 20.6 µM | outcome [2] | activity change, negative = inhibition ([3]; at 57.5 µM (top of the series)) 14.6% | Potency [7]
4.93%: max response [3, 8]
23.2%: max response [3, 9]

C[C@@](N)(C(=O)O)c1cccc(CC(=O)O)c1
1.61%: max response [3, 8]
3.55%: max response [3, 9]
inactive: Potency [6] > 46 µM | Potency [1] | outcome [2] | activity change, negative = inhibition ([3]; at 57.5 µM (top of the series)) 1.75% | Potency [7]

Cc1ccnc(N)c1
-8.73%: max response [3, 9]
inactive: Potency [6] > 46 µM | activity change, negative = inhibition ([3]; at 57.5 µM (top of the series)) -1.11%
-7.5%: max response [3, 8]

C=C(C)[C@H]1CC[C@]2(C(=O)O)CC[C@]3(C)[C@@H](CC[C@H]4[C@@]5(C)CC[C@@H](O)C(C)(C)[C@@H]5CC[C@@]43C)[C@H]12
-17.2%: max response [3, 9]
-3%: max response [3, 8]
inactive: Potency [6] > 20.6 µM | activity change, negative = inhibition ([3]; at 25.7 µM (top of the series)) -9.82% | Potency [7]

CCO[C@H]1O[C@@H]([C@H](COCc2ccccc2)OCc2ccccc2)[C@@H](OCc2ccccc2)[C@H]1O
-8.63%: max response [3, 8]
-12.6%: max response [3, 9]
inactive: Potency [6] > 20.6 µM | Potency [1] | outcome [2] | activity change, negative = inhibition ([3]; at 25.7 µM (top of the series)) -6.14% | Potency [4] | activity, negative = inhibition ([5]; parasite line B) -27.6% | Potency (3D7) | Potency (C2A) | Potency (CP217) | Potency (CP237) | Potency (CP238) | Potency (CP252) | Potency (CP291) | Potency (CP297) | Potency (ECU) | Potency (PAD) | Potency (SC27B)

O=c1cc(-c2cccc(O)c2)oc2cc(O)ccc12
inactive: Potency [6] > 46 µM | Potency [1] | outcome [2] | activity change, negative = inhibition ([3]; at 57.5 µM (top of the series)) 8.05%
22.9%: max response [3, 8]
28%: max response [3, 9]

CCN(CC)[C@@H](C)CN1c2ccccc2Sc2ccccc21
inactive: Potency [6] > 20.6 µM | Potency [1] | outcome [2] | activity change, negative = inhibition ([3]; at 25.7 µM (top of the series)) 0.633% | Potency [7] | Potency [4] | activity, negative = inhibition ([5]; parasite line B) -12.9% | Potency (C2A) | Potency (CP238) | Potency (CP297) | Potency (HB3) | Potency (PAD)
-2.62%: max response [3, 8]
-2.65%: max response [3, 9]

C=C(C)[C@H]1CC[C@]2(CO)CC[C@]3(C)[C@@H](CC[C@H]4[C@@]5(C)CC[C@@H](O)C(C)(C)[C@@H]5CC[C@@]43C)[C@H]12
-22.1%: max response [3, 9]
-12.9%: max response [3, 8]
inactive: Potency [6] > 20.6 µM | Potency [1] | outcome [2] | activity change, negative = inhibition ([3]; at 25.7 µM (top of the series)) -10.7% | Potency [7]

CO[C@@H]1CC[C@@]2(C)[C@@H](CC[C@@]3(C)[C@H]2CC=C2[C@H]4CC(C)(C)[C@H](O)[C@@H](OC(C)=O)[C@]4(CO)[C@H](O)C[C@]23C)[C@@]1(C)CO (tested in a mixture with another compound)
7.61%: max response [3, 9]
6.28%: max response [3, 8]
inactive: Potency [6] > 20.6 µM | Potency [1] | outcome [2] | activity change, negative = inhibition ([3]; at 25.7 µM (top of the series)) 0.0322% | Potency [7]
